From PubChem BioAssay (Tox21)
Values without a mark were called inactive. Inconclusive results are not listed. Entries that show only a call come without a potency. Active and inactive are the calls of the source. Unless noted, calls come from the whole dose curve; as a rule, active = well fitted curve in the direction sought with a large enough effect in the repeat runs; inconclusive = weak or mixed curves; inactive = no such curve, though single readings can be large; an effect the other way counts as inactive or inconclusive.

Experiments:
[1] = qHTS assay for small molecule agonists of the p53 signaling pathway (AID 651631; calls by dose curve; note: nearly all actives have a fitted effect of over 15% in size; note: potency is the fitted concentration of half-maximal effect)
Outline: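 Stably transfected HCT-116 cells (beta-lactamase behind p53 response elements) get compounds after a 5 h settling period; 16 h later at 37 °C, FRET substrate is loaded and fluorescence read after 2 h.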

[2] = qHTS assay for small molecules that induce genotoxicity in human embryonic kidney cells expressing luciferase-tagged ATAD5 (AID 651632); note: nearly all actives have a fitted effect of over 15% in size
Outline: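 HEK293T cells carrying a luciferase reporter tagged to ATAD5 were exposed to compound or DMSO vehicle for 16 hr at 37C, 5% CO2. Amplite was added, and after 30 min at room temperature luciferase activity was read as a marker of ATAD5 induction.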

[3] = qHTS assay for small molecule agonists of the p53 signaling pathway - cell viability (AID 651633; calls by dose curve; note: nearly all actives have a fitted effect of over 30% in size; note: potency is the fitted concentration of half-maximal effect)
Outline: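 p53RE-bla cells, seeded at 4,000 per well and rested 5 h at 37 C/5% CO2, received compounds in DMSO for 16 h at 37 C. CellTiter-Glo was then added, and luminescence was read after 30 min at room temperature to gauge cytotoxicity.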

[4] = qHTS assay for small molecules that induce genotoxicity in human embryonic kidney cells expressing luciferase-tagged ATAD5 - cell viability (AID 651634; calls by dose curve; note: nearly all actives have a fitted effect of over 25% in size; note: potency is the fitted concentration of half-maximal effect)
Outline: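 HEK293T cells expressing luciferase-tagged ATAD5 were exposed to compound or DMSO for 15.5 hr at 37C, 5% CO2. Viability was then read as live-cell protease activity by CellTiter-Fluor fluorescence after 30 min at 37C.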

[5] = qHTS assay for small molecule disruptors of the mitochondrial membrane potential - cell viability (AID 720634; calls by dose curve;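 note: human HepG2 liver cancer cells; nearly all actives have a fitted effect of over 20% in size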)
Outline: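 HepG2 cells seeded overnight at 37 C, then exposed to compound or DMSO for 1 hr at 37 C, 5% CO2. m-MPI dye added, then CellTiter-Glo for 30 min at room temperature; viability read as ATP luminescence.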

[6] = qHTS assay to test for compound auto fluorescence at 590 nm (red) in HepG2 cells (AID 720674)
Outline: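 Compound auto-fluorescence is scored relative to Rose Bengal sodium, measured at 540/590 nm in live HepG2 cultures after 1 hr compound contact (37 C, 5% CO2).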

[7] = qHTS assay to test for compound auto fluorescence at 535 nm (green) in HepG2 cells (AID 720675)
[8] = qHTS assay to test for compound auto fluorescence at 460 nm (blue) in HEK293 cells (AID 720678); note: potency is the fitted concentration of half-maximal effect
Outline: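 Intrinsic compound fluorescence is recorded in live HEK293 cultures after overnight incubation at 37C, 5% CO2, using excitation 405 nm and emission 460 nm. Values are referenced to triamterene.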

[9] = qHTS assay to test for compound auto fluorescence at 590 nm (red) in HEK293 cells (AID 720679)
Outline: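 Red autofluorescence, HEK293 cells: 2,000 cells/well; attach 4-5 hr 37C; add 23 nL cpd or DMSO; incubate o/n 37C 5% CO2; read Ex540/Em590; Rose Bengal sodium reference.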

[10] = qHTS assay to test for compound auto fluorescence at 535 nm (green) in HEK293 cells (AID 720680)
[11] = qHTS assay to test for compound auto fluorescence at 460 nm (blue) in HEK293 cell free culture (AID 720681); note: potency is the fitted concentration of half-maximal effect
Outline: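 Test compounds were pinned into cell-free culture medium (DMEM with 10% FBS) and fluorescence was read directly at Ex/Em 405/460 nm. Signals were expressed as fluorescence equivalents of triamterene, with DMSO vehicle as control.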

[12] = qHTS assay to test for compound auto fluorescence at 535 nm (green) in HEK293 cell free culture (AID 720682)
Outline: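 Using fluorescein as calibrant, autofluorescence was quantified at 485/535 nm in cell-free DMEM containing 10% FBS after pintool addition of compound or vehicle.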

[13] = qHTS assay to test for compound auto fluorescence at 590 nm (red) in HEK293 cell free culture (AID 720683)
Outline: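 Tox21 10K library compounds were pinned into cell-free DMEM with 10% FBS and fluorescence was read at excitation 540 nm. Activity is expressed as Rose Bengal sodium equivalency.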

[14] = qHTS assay to test for compound auto fluorescence at 590 nm (red) in HepG2 cell free culture (AID 720684)
Outline: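 Measured in medium alone (MEM containing 10% FBS) following pintool addition of compound; emission at 590 nm with 540 nm excitation, referenced to Rose Bengal sodium.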

[15] = qHTS assay to test for compound auto fluorescence at 460 nm (blue) in HepG2 cell free culture (AID 720685); note: potency is the fitted concentration of half-maximal effect
Outline: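 Compound (23 nL) or DMSO pinned into cell-free MEM with 10% FBS; blue fluorescence read at 405/460 nm excitation/emission, expressed as auto-fluorescence equivalency to triamterene.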

[16] = qHTS assay to test for compound auto fluorescence at 535 nm (green) in HepG2 cell free culture (AID 720686)
[17] = qHTS assay to test for compound auto fluorescence at 460 nm (blue) in HepG2 cells (AID 720687); note: potency is the fitted concentration of half-maximal effect
Outline: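 Cells (2,000/well in MEM with 10% FBS) attached overnight at 37 C, then were exposed to compound or DMSO for 1 hr at 37 C, 5% CO2. Fluorescence read at Ex/Em 405/460 nm, expressed as triamterene-equivalent signal.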

[18] = qHTS assay for small molecule disruptors of the mitochondrial membrane potential (AID 720635); note: potency is the fitted concentration of half-maximal effect
Outline: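 HepG2 cells (2,000/well) attached overnight at 37C, then took compound for 1 hr at 37C, 5% CO2. Mito-MPS dye was added for 30 min; fluorescence was read at 490/535 nm (monomers) and 540/590 nm (aggregates).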

[19] = target: Glucocorticoid receptor (Homo sapiens) (UniProt P04150); experiment: qHTS assay to identify small molecule agonists of the glucocorticoid receptor (GR) signaling pathway (AID 720691; active = well fitted activation curve with a large enough effect in the signal ratio in the repeat runs, not every such curve was filed as active; the % refers to the signal ratio; note: potency is the fitted concentration of half-maximal effect); details: GR-bla HeLa, beta-lactamase reporter ratio, 18 h; activation: at 62.4 µM (top of the series)
Sequence of Glucocorticoid receptor (Homo sapiens) (P04150 whole entry, looked up): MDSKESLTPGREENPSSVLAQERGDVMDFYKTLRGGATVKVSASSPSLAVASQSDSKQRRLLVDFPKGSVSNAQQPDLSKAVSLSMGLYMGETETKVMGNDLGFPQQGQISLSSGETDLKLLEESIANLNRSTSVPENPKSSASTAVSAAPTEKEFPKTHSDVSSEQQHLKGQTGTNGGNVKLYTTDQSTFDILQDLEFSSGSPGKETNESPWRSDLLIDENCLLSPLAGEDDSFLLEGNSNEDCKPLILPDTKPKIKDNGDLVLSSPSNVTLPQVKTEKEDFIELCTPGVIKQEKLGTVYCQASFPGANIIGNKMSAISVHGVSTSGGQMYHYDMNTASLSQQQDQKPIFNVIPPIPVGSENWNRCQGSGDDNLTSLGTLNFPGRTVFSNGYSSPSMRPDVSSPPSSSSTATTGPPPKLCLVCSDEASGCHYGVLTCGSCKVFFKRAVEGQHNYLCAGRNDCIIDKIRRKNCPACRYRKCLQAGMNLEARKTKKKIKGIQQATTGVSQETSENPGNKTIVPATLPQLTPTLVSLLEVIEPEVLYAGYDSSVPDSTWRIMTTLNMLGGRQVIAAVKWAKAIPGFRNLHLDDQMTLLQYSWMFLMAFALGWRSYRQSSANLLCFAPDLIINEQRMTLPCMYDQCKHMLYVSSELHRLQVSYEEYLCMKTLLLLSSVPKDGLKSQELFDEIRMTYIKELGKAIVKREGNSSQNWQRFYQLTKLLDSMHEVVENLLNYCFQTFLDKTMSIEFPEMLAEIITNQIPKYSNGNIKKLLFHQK
Outline: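 GR-bla HeLa cells (beta-lactamase reporter under glucocorticoid response element) were plated 4 h at 37 C/5% CO2, given compounds in DMSO, and incubated 18 h at 37 C. LiveBLAzer B/G FRET substrate was added for 2 h at room temperature, then fluorescence intensity read.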

[20] = target: Glucocorticoid receptor (Homo sapiens) (UniProt P04150); experiment: qHTS assay to identify small molecule antagonists of the glucocorticoid receptor (GR) signaling pathway (AID 720692; active = well fitted inhibition curve with a large enough effect in the signal ratio in the repeat runs, not every such curve was filed as active; the % refers to the signal ratio; note: potency is the fitted concentration of half-maximal effect)
Outline: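 GR-bla HeLa cells (beta-lactamase reporter under glucocorticoid response element) were pre-plated 4 h at 37 C, treated with compounds plus 5 nM dexamethasone (final) for 18 h, then read by LiveBLAzer B/G FRET fluorescence after 2 h.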
Tags give direction and shape of the fitted curve or compound fluorescence and quenching.

SMILES	Potency [1]	Potency [2]	Potency [3]	Potency [4]	Potency [5]	outcome [6]	Potency [7]	Potency [8]	outcome [9]	outcome [10]	Potency [11]	outcome [12]	outcome [13]	outcome [14]	Potency [15]	Potency [16]	Potency [17]	Potency [18]	Potency [19]	Potency [20]
C=CC(=C)C	inactive	inactive	inactive	inactive	inactive	inactive	inactive	inactive	inactive	inactive	inactive	inactive	inactive	inactive	inactive	inactive	inactive			
COc1nc(C)nc(NC(=O)NS(=O)(=O)c2ccccc2Cl)n1	inactive	inactive	inactive	inactive	inactive	inactive	inactive	inactive	inactive	inactive		inactive	inactive	inactive	inactive	inactive	inactive	inactive	inactive	inactive
N#CCCl	inactive	inactive	inactive	inactive	inactive	inactive	inactive	inactive	inactive	inactive	inactive	inactive	inactive	inactive	inactive	inactive	inactive	inactive		
COCCC#N	inactive	inactive	inactive	inactive	inactive	inactive	inactive	inactive	inactive	inactive	inactive	inactive	inactive	inactive	inactive	inactive	inactive	inactive	inactive	
CCCCC(CC)COC(=O)OOC(C)(C)C (stereo not drawn)	inactive	inactive	inactive	inactive	inactive	inactive	inactive	inactive	inactive	inactive	inactive	inactive	inactive	inactive	inactive	inactive	inactive			
O=[N+]([O-])c1ccccc1-c1ccccc1	inactive	inactive	inactive	inactive	inactive	inactive	inactive	inactive	inactive	inactive	inactive	inactive	inactive	inactive	inactive	inactive	inactive	inactive		
CCCCCON=O	inactive	inactive	inactive	inactive	inactive	inactive	inactive	inactive	inactive	inactive		inactive	inactive	inactive	inactive	inactive	inactive	inactive		
Clc1ccc(C2(Cn3cncn3)OCCO2)c(Cl)c1	inactive	inactive	inactive	inactive	inactive	inactive	inactive	inactive	inactive	inactive	inactive	inactive	inactive	inactive	inactive	inactive	inactive	inactive	inactive	
CN1[C@@H]2CC[C@H]1CC(O)C2 (stereo partly drawn)	inactive	inactive	inactive	inactive	inactive	inactive	inactive	inactive	inactive	inactive	inactive	inactive	inactive	inactive	inactive	inactive	inactive	inactive		
Cc1cccc(Cc2cnc[nH]2)c1C	inactive	inactive	inactive	inactive	inactive	inactive	inactive	inactive	inactive	inactive	inactive	inactive	inactive	inactive	inactive	inactive	inactive	inactive	inactive	inactive
CC1=C2C[C@H]3[C@@H](CC=C4C[C@@H](O)CC[C@@]43C)[C@@H]2CC[C@]12O[C@@H]1C[C@H](C)CN[C@H]1[C@H]2C	inactive	inactive	inactive	inactive		inactive	inactive	inactive	inactive	inactive	inactive	inactive		inactive	inactive	inactive	inactive		inactive	
COc1ccc2c(c1OC)C(=O)O[C@@H]2[C@H]1c2cc3c(cc2CCN1C)OCO3	inactive	inactive	inactive	inactive	inactive	inactive	inactive	inactive		inactive	inactive	inactive	inactive	inactive	inactive	inactive	inactive			
CCOP(=S)(NC(C)C)Oc1ccccc1C(=O)OC(C)C (stereo not drawn)	inactive	inactive	inactive	inactive		inactive	inactive	inactive	inactive	inactive	inactive	inactive	inactive	inactive	inactive	inactive	inactive	27.3 µM (active)	inactive	
Oc1ccc(Cl)c(Cl)c1	inactive	inactive	inactive	inactive		inactive	inactive	inactive	inactive	inactive	inactive	inactive	inactive	inactive	inactive	inactive	inactive	6.75 µM (active)		
CC(C)Br	inactive	inactive	inactive	inactive	inactive	inactive	inactive	inactive		inactive	inactive	inactive	inactive	inactive	inactive	inactive	inactive		inactive	
CCN(CC)C(=O)N[C@@H]1C=C2c3cccc4[nH]cc(c34)C[C@@H]2N(C)C1	inactive	inactive	inactive		inactive	inactive		inactive	inactive	inactive	inactive	inactive		inactive	inactive	inactive	inactive	1.68 µM (active)	inactive	
CC(C)(C)c1ccc(OP(=O)(Oc2ccccc2)Oc2ccccc2)cc1	inactive	inactive	inactive	inactive		inactive	inactive	inactive	inactive	inactive	inactive	inactive	inactive	inactive	inactive	inactive	inactive	9.75 µM (active)		
CCC(C)Br (stereo not drawn)	inactive	inactive	inactive	inactive	inactive	inactive	inactive	inactive		inactive		inactive	inactive	inactive	inactive	inactive	inactive			
CCCC[N+]1(C)CCCC1 (tested in a mixture with another compound)	inactive	inactive	inactive	inactive	inactive	inactive	inactive	inactive	inactive	inactive		inactive	inactive	inactive	inactive	inactive	inactive			
CN1CCc2cc3c(cc2C1O)OCO3 (stereo not drawn)	61.5 µM (active)	inactive	inactive		inactive	inactive	inactive	35.5 µM [fluorescent] (active)		inactive	39.8 µM (active)	inactive	inactive	inactive	39.8 µM [fluorescent] (active)	inactive	39.8 µM [fluorescent] (active)			
c1ccc2c(c1)cc1ccc3cccc4ccc2c1c34	3.5 µM (active)	inactive	inactive	inactive		inactive			inactive	inactive	inactive	inactive	inactive	inactive		inactive		14 µM (active)	25 µM [fluorescent] (active)	
COC(=O)c1ccccc1S(=O)(=O)NC(=O)Nc1nc(C)nc(OC)n1	inactive	inactive	inactive	inactive	inactive	inactive	inactive	inactive		inactive	inactive	inactive		inactive	inactive	inactive	inactive			
Nc1ccccc1-c1ccccc1	inactive	inactive	inactive		inactive	inactive	inactive	inactive	inactive	inactive	inactive	inactive	inactive	inactive	inactive	inactive	inactive		inactive	
O=[N+]([O-])c1ccc(Cl)c(Cl)c1Cl	inactive	inactive	inactive	inactive	inactive	inactive	inactive	inactive	inactive	inactive		inactive		inactive	inactive	inactive	inactive			
C#CC1(O)CCCCC1	inactive	inactive	inactive	inactive	inactive	inactive	inactive	inactive	inactive	inactive	inactive	inactive		inactive	inactive	inactive	inactive			
CSC1=N[C@@](C)(c2ccccc2)C(=O)N1Nc1ccccc1	inactive	inactive	inactive	inactive		inactive		inactive	inactive	inactive		inactive	inactive	inactive	inactive	inactive	inactive	61.1 µM (active)	inactive	
[Cl][Hg][c]1ccccc1	6.11 µM (active)	inactive	1.93 µM (active)	19.3 µM (active)		inactive	inactive	inactive	inactive	inactive	inactive	inactive	inactive	inactive	inactive	inactive	inactive	6.11 µM (active)		
CCOC(=O)CCN(SN(C)C(=O)Oc1cccc2c1OC(C)(C)C2)C(C)C	inactive	inactive	inactive	inactive		inactive	inactive	inactive	inactive	inactive	inactive	inactive	inactive	inactive	inactive	inactive	inactive		inactive	
N#Cc1ccc(N(CC(N)=O)CC(F)(F)F)cc1C(F)(F)F	inactive	inactive	inactive	inactive	inactive	inactive	inactive	inactive		inactive		inactive	inactive	inactive	inactive	inactive	inactive			
CC[C@]1(O)CC[C@H]2[C@@H]3CCC4=CCCC[C@@H]4[C@H]3CC[C@@]21C	3.76 µM (active)	inactive	inactive	10.6 µM (active)		inactive	inactive	inactive	inactive	inactive		inactive		inactive	inactive	inactive	inactive	7.5 µM (active)		1.69 µM (active)
